Data on 16 compounds can be found in PubChem BioAssay (NCATS).

Values without a mark were called inactive. Results filed as inconclusive are left out. Active and inactive are the calls of the source. Unless noted, calls come from the whole dose curve; as a rule, active = well fitted curve in either direction with a large enough effect (not every such curve was filed as active); inconclusive = small, poorly fitted or top-dose-only effect, or another doubt; inactive = flat fitted curve, though single readings scatter. Bounds are passed on as bounds.

Assay [1] concerns the target Lysosomal acid glucosylceramidase (Homo sapiens) (UniProt P04062). Kind of assay: Glucocerebrosidase-p2 (AID 348; in the data active = potency below about 10 µM; note: potency is the fitted concentration of half-maximal effect). The note with it: purified GBA, blue fluorogenic substrate, 40 min. The procedure, abridged:
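Normal human glucocerebrosidase (0.2 nM) with blue fluorogenic substrate (80 uM final) in citrate/phosphate pH 5.9 with 10mM sodium taurocholate, 0.01% tween-20; 40 min RT, NaOH/glycine stop; fluorescence Ex 365/Em 440; AC50 from a titration from 0.6 nM upwards.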

Assay [2] can be described thus: AP1 Signaling Pathway (AID 357). Note: % is set by controls: 0 for no effect and ±100 for the full control effect. The note with it: ME-180 AP-1-bla reporter, EGF-induced, beta-lactamase ratio, 5 h; at 7.69 µM (top of the series) unless noted. The procedure, abridged:
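ME-180 cells with beta-lactamase reporter under AP-1 response element, stimulated with EC50 EGF; compounds tested in titration series, 5 h at 37 °C. CCF4 substrate added 2.5 h at room temperature; 460/530 nm emission ratio gave %activity and AC50.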

Assay [3] concerns the target Cytochrome P450 1A2 (Homo sapiens) (UniProt P05177). Kind of assay: p450-cyp1a2 (AID 410; calls by dose curve; note: potency is the fitted concentration of half-maximal effect). The note with it: recombinant CYP1A2, luciferin-ME demethylation, luminescence; series mostly up to 11.4 µM. The procedure, abridged: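 Read-out is luminescence from luciferin produced by CYP1A2 demethylation of Luciferin-ME (100uM, at Km). Detection reagent stopped the 60 min NADPH-dependent reaction; signals were normalized to 57 uM furafylline.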

Assay [4] in a line: NFAT Signaling Pathway (AID 444).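 Note: carbachol stimulus at about its EC50 of 1 µM final; % is set by controls: 0 for no effect and ±100 for the full control effect.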 The note with it: Jurkat NFAT-bla M1, carbachol, beta-lactamase ratio, 5 h; at 7.69 µM (top of the series) unless noted. The procedure, abridged:
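Jurkat cells with NFAT-driven β-lactamase reporter and co-expressed M1 receptor, stimulated with carbachol (final 1 uM, ~EC50), compound titration, 5 h at 37 °C. CCF4 loaded 1 h at RT; 460/530 nm ratio gave %activity and AC50.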

Assay [5] can be described thus: Stat Signaling Pathway (AID 446).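 Note: ME-180 cervical cancer cells given 40 pM IL-6 alongside compound; SIE-controlled beta-lactamase reporter measured as 460/530 nm FRET emission ratio; % is set by controls: 0 for no effect and ±100 for the full control effect.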 The note with it: ME-180 SIE beta-lactamase reporter, IL-6 stimulated, 5 h; at 7.69 µM (top of the series) unless noted. The procedure, abridged: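 Compound effects on IL-6-induced STAT reporter activity were measured in ME-180 cells. After overnight culture, cells were co-treated with 40 pM IL-6 for 5 hrs before beta-lactamase substrate loading at room temperature.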

Assay [6] concerns the target Glucocorticoid receptor (Homo sapiens) (UniProt P04150). As to the kind of experiment: GR-EFC Redistribution (AID 451; calls by dose curve; note: potency is the fitted concentration of half-maximal effect). The note with it: CHO-K1 GR-EFC translocation, beta-gal luminescence, 2 h. The procedure, abridged: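 CHO-K1 cells expressing nuclear EA and GR-ED fragments of b-gal; compounds titrated up to 46 uM final, 2 h at 37 C. GR nuclear translocation read as complemented b-gal luminescence after 1 h RT detection.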

Assay [7] deals with Mitogen-activated protein kinase 10 (Mus musculus) (UniProt Q61831). Kind of assay: JNK3 AlphaScreen Assay (AID 530).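 Note: kinase came from lysate of stimulated human HepG2 cells; signal reports phosphorylation of biotinylated GST-cJun 1-79 at Ser73 with 10 µM ATP; % is set by controls: 0 for no effect and ±100 for the full control effect.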 Conditions: JNK3 lysate, c-Jun phosphorylation; series mostly up to 57.1 µM. The procedure, abridged: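 HepG2 lysate (IL-1b/TNFa pre-activated) + biotin-GST-cJun 1-79 + anti-pSer73 cJun; cpd titration, 15 min RT; ATP 10 uM start; Tris pH 7.6, MgCl2, DTT, vanadate; beads in EDTA buffer; AlphaScreen.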
(Bead proximity is the source of the signal in Alpha formats.)

Assay [8] has as its target 3',5'-cyclic-AMP phosphodiesterase 4B (Homo sapiens) (UniProt Q07343). As to the kind of experiment: qHTS Assay for Inhibitors of PDE-IV (AID 607; active = well fitted activation curve with a large enough effect in the main read-out, with a control signal flat, not every such curve was filed as active; note: % of control where 0% means no effect). Conditions: HEK293 ACTOne CNG channel cells, membrane potential fluorescence; series mostly up to 22.9 µM. The procedure, abridged: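 ACTOne HEK293 cells carry a modified cAMP-gated CNG channel and express endogenous PDE4; plated 1000 cells/well, compounds up to 22.9 uM final. Membrane-potential dye fluorescence (ex 535/em 590) was read; parental cells received 10 uM forskolin + 100 uM RO 20-1724.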
In general terms: qHTS replaces the single test concentration by a dilution series.

For assay [9], the target named is Glucocorticoid receptor (Homo sapiens) (UniProt P04150). Kind of assay: GR-GFP Redistribution (AID 450;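 active = compounds whose dose series gives a full or clear partial fitted curve of increased nuclear translocation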; note: potency is the fitted concentration of half-maximal effect). Conditions: U2OS GR-GFP nuclear translocation, laser cytometry, 2 h.
Sequence of Glucocorticoid receptor (Homo sapiens) (P04150 whole entry, looked up, the tested form may be a part): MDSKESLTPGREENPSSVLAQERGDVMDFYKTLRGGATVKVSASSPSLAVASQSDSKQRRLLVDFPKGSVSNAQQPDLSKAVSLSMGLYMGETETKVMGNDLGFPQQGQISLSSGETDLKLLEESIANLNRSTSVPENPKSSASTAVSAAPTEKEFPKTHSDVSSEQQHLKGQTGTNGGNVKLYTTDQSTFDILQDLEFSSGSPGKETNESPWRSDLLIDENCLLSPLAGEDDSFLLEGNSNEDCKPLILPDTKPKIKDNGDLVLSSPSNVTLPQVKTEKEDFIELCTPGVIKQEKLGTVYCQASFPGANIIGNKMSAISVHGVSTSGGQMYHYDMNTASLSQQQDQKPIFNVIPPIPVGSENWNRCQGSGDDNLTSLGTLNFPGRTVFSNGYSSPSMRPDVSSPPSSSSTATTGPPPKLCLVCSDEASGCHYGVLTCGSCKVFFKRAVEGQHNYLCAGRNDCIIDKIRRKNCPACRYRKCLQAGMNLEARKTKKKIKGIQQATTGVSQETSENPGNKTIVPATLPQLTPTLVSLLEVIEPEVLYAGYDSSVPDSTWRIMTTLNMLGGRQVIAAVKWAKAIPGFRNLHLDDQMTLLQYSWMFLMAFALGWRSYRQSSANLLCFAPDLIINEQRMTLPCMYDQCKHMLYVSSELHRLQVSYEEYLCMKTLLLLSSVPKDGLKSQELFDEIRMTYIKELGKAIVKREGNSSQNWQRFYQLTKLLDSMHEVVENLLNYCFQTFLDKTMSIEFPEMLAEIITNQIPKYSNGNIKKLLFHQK
Assay [10] concerns the target Cytochrome P450 2C19 (Homo sapiens) (UniProt P33261). As to the kind of experiment: qHTS Assay for Inhibitors and Substrates of Cytochrome P450 2C19 (AID 899; active = well fitted inhibition curve with a large enough effect; note: % is set by controls: 0 for no effect and ±100 for the full control effect; nearly all actives have a fitted effect of over 60% in size). The note with it: recombinant CYP2C19, luciferin-H EGE luminescence; series mostly up to 11.4 µM. The procedure, abridged: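 Luminescent read-out of luciferin formed from Luciferin-H EGE (10uM, equal to KM). Enzyme 5nM in 50mM KPO4; compound added, 10 min at 37C, then NADPH regenerating system for 60 min at 37C. Full inhibition defined by 57uM ketoconazole.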

Assay [11] is described as follows: qHTS Assay for Identification of Small Molecule Agonists for Hypoxia Response Element Signaling Pathway (AID 914; active = well fitted activation curve with a large enough effect in the signal ratio, with a control signal flat, not every such curve was filed as active; the % refers to the signal ratio; note: % of control where 0% means no effect). The note with it: ME-180 (cervical carcinoma) HRE-bla reporter, beta-lactamase ratio, CoCl2, 17 h; stronger effect = higher value. The procedure, abridged: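 In Opti-MEM containing 0.5% dialyzed FBS and 10 mM HEPES, ME-180 HRE-bla cells received a compound titration and EC50 CoCl2. They were incubated 17 hours, then CCF4-loaded 2.5 hours at room temperature before ratio reading.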

For assay [12], the target named is Cytochrome P450 2C9 (Homo sapiens) (UniProt P11712). As to the kind of experiment: qHTS Assay for Inhibitors and Substrates of Cytochrome P450 2C9 (AID 883; active = well fitted inhibition curve with a large enough effect; note: potency is the fitted concentration of half-maximal effect; nearly all actives have a fitted effect of over 60% in size). Conditions: recombinant CYP2C9, luciferin-H luminescence, 60 min; series mostly up to 57.1 µM. The procedure, abridged: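 10nM CYP2C9 + 100uM Luciferin-H (=KM), 25mM KPO4; cpd 10 min 37C; NADPH regen, 60 min 37C; stop/detect with P450 Glo-Buffer 20 min; luminescence. Norm. to 57uM sulphaphenazole as full inhibition.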
Sequence of Cytochrome P450 2C9 (Homo sapiens) (P11712 whole entry, looked up): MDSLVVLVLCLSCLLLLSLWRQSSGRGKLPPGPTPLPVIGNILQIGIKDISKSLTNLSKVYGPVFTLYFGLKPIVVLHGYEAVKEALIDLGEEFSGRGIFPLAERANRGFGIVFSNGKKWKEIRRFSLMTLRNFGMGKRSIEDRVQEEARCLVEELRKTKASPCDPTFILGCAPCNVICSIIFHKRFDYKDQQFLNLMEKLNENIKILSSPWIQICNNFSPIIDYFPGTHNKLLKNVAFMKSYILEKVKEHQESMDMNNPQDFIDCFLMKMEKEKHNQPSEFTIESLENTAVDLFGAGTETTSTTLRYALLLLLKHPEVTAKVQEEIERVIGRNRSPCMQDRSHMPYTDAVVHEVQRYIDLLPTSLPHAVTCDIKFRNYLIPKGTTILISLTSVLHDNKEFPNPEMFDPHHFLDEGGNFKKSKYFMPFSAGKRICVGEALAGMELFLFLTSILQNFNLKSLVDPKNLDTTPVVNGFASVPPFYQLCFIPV

Sequence of Cytochrome P450 1A2 (Homo sapiens) (P05177 whole entry, looked up): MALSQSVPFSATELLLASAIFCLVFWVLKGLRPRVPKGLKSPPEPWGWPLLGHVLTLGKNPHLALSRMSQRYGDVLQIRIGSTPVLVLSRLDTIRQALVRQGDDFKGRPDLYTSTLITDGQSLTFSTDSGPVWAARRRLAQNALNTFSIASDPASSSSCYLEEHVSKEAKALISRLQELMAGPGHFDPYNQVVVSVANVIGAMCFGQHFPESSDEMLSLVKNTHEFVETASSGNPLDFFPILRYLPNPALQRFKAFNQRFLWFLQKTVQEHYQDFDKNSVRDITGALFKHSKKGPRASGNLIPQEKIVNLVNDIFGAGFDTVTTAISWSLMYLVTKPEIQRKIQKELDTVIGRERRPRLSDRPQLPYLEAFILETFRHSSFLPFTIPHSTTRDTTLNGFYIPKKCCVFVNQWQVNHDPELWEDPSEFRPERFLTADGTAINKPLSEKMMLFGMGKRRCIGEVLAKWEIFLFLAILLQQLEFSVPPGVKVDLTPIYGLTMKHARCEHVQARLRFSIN
Sequence of 3',5'-cyclic-AMP phosphodiesterase 4B (Homo sapiens) (Q07343 whole entry, looked up): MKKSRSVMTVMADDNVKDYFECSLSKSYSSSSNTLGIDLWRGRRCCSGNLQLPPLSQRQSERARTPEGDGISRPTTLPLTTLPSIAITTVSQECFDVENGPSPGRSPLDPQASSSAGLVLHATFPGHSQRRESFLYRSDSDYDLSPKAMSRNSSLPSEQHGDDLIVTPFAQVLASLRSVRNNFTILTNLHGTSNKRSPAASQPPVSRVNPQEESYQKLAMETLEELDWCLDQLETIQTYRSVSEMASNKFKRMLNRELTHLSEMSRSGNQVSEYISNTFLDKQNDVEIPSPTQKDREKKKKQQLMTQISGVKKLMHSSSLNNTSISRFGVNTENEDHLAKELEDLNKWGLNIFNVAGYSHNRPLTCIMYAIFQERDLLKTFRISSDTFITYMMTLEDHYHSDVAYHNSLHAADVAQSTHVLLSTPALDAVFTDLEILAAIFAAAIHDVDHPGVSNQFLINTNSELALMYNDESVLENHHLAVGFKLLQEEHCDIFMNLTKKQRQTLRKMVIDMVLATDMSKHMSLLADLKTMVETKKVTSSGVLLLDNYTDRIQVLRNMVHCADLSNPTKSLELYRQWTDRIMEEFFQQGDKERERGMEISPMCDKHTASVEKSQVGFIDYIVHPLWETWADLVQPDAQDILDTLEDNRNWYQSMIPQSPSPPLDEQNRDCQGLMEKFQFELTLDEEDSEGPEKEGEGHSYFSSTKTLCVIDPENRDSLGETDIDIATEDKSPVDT
Sequence of Lysosomal acid glucosylceramidase (Homo sapiens) (P04062 whole entry, looked up): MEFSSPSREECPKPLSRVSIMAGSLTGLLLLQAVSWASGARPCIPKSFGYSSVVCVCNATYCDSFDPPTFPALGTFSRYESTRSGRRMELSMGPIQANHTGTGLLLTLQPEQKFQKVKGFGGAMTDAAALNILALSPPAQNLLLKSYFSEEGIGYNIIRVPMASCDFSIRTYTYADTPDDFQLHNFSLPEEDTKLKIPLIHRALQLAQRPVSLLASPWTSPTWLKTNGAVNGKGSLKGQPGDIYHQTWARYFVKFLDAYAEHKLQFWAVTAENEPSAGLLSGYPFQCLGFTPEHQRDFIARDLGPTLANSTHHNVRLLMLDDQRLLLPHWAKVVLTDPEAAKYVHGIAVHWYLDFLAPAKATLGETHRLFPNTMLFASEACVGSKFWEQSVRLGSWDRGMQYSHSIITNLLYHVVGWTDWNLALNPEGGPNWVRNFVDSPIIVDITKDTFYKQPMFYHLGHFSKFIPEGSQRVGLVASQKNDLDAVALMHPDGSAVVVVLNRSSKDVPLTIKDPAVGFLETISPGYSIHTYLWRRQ
Sequence of Cytochrome P450 2C19 (Homo sapiens) (P33261 whole entry, looked up): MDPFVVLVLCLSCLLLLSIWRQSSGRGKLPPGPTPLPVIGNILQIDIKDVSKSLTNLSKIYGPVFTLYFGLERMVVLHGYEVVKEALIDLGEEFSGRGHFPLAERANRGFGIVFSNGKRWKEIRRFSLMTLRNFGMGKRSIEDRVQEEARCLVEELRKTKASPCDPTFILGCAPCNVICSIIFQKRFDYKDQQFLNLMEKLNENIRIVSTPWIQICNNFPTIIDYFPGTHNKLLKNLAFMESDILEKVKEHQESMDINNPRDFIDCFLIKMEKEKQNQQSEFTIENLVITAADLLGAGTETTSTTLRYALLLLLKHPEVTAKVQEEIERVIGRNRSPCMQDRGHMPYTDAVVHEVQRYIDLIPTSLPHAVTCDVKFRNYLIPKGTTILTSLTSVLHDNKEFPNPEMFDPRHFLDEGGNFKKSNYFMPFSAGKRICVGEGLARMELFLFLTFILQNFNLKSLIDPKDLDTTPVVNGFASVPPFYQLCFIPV

Regarding `NCCCN1CCN(c2ccccc2)CC1`, the Potency in assay [1] is over 11.4 µM; in assay [6], over 9.22 µM. For the same compound, the results for the activity change, negative = inhibition in assay [2], in [4] and in assay [7] were 2.17%, -2.83% and -2.39% [at 11.4 µM], respectively. The Potency result in [3] is “inactive”. The activity, negative = inhibition in assay [5] was 5.73%. In assay [8], the call was inactive.

Consider `O=C1N[C@@]2(CN3CCC2CC3)C(=O)N1CN(Cc1ccccc1)c1ccccc1`, for which the Potency in assay [1] is over 11.4 µM; in assay [3], 0.398 µM (active); in assay [6], over 9.22 µM. In addition, the activity change, negative = inhibition in assay [2] was -6.81%; in assay [4], 6.45%; in assay [7], 4.81% [at 11.4 µM]. For the same compound, in [5], the activity, negative = inhibition is -6.68%. Further, the compound was called inactive in [8].

For the compound `CC1(C)CCC(C)(C)c2c1ccc(O)c2Cc1c(O)ccc2c1C(C)(C)CCC2(C)C`, the Potency was over 11.4 µM in assay [1], 5.01 µM (active) in [3], over 46 µM in [9] and over 9.22 µM in assay [6]. Moreover, the results for the activity change, negative = inhibition in assay [2] and in assay [7] were -8.54% and -1.06% [at 11.4 µM], respectively. The activity, negative = inhibition in assay [5] is 0.741%. Moreover, in assay [8], the result was inactive.

Take `C[C@@H]1[C@@H](C)N1C[C@H](O)Cn1ccnc1[N+](=O)[O-]` (some centres not stated): the Potency was over 11.4 µM in [1] and over 9.22 µM in assay [6]. Moreover, the figures for the activity change, negative = inhibition in [2], in assay [4] and in [7] were 1.57%, 5.22% and -1.55% [at 11.4 µM], respectively. The Potency result in assay [3] was “inactive”. The activity, negative = inhibition in [5] is -1.27%. The compound was classed as inactive in assay [8].

Consider `CC[C@H]1CN2CCc3cc(OC)c(OC)cc3[C@H]2C[C@@H]1C[C@H]1NCCc2c1[nH]c1ccc(O)cc21`, for which the results for the Potency in assay [1], in [9] and in assay [6] were over 11.4 µM, over 46 µM and over 9.22 µM, respectively. The activity change, negative = inhibition in [2] was -118% (active); in assay [4] it was -128% (active); in assay [7], -2.73% [at 11.4 µM]. Moreover, the Potency result in [3] was “inactive”. For the same compound, in assay [8], the result was inactive.

Consider `Cn1c(=O)c2[nH]cnc2n(C)c1=O.[CH2-][C@H](Cc1cccc2cc(C(=O)O)c(=O)oc12)OC.[Hg].[OH-]`, for which, in assay [1], the Potency was 4.43 µM (active). The activity change, negative = inhibition is -5.03% in [2], 6.5% in [4] and -0.539% [at 11.4 µM] in [7]. For the same compound, the Potency result in assay [3] is “inactive”. Also, the activity, negative = inhibition in [5] was 14%. Also, the compound was called inactive in [8].

On to `O=C(O)C(=O)Cc1ccc2c(c1)OCO2`, for which the Potency was over 11.4 µM in assay [1], 3.98 µM (active) in [3] and over 9.22 µM in assay [6]. For the same compound, the activity change, negative = inhibition in assay [2] is 6.13%; in assay [4], 16.4%; in assay [7], 4.31% [at 11.4 µM]. In addition, the activity, negative = inhibition in [5] was 3.17%. Also, the result in assay [8] was inactive. Also, in [10], the Potency entry was “inactive”. Besides, in assay [11], the activation is -7.84%.

As to `O=[As](O)(O)c1ccc(N=Nc2ccc(O)cc2)cc1`, the results for the Potency in assay [1] and in [9] were over 11.4 µM and over 46 µM, respectively. The figures for the activity change, negative = inhibition in assay [2], in assay [4] and in assay [7] were 3.33%, 9.82% and -2.48% [at 11.4 µM], respectively. In addition, in assay [3], the Potency entry is “inactive”. Also, the activity, negative = inhibition in assay [5] is 3.63%. For the same compound, the compound was classed as inactive in [8]. Also, the activation in assay [11] was 5.33%.

On to `NC(N)=NCCN=C(N)N`, for which the Potency in [1] was over 11.4 µM; in assay [9], over 46 µM. The activity change, negative = inhibition is 1.56% in assay [2], -0.323% in [4] and 1.78% [at 11.4 µM] in assay [7]. Moreover, the Potency entry in assay [3] is “inactive”. Further, in assay [8], the call was inactive.

For `Nc1nc(N)c(Cn2ccnc2)c(=O)[nH]1`, the figures for the Potency in [1] and in assay [9] were over 11.4 µM and over 46 µM, respectively. Further, the activity change, negative = inhibition in assay [2] was -1.23%; in assay [4] it was 17.6%; in assay [7] it was 2.41% [at 11.4 µM]. In addition, the Potency entry in assay [3] is “inactive”. Besides, in [5], the activity, negative = inhibition was 7.55%. The outcome in assay [8] was inactive.

For `CC1=C2C(=O)[C@@H]3[C@@H](CC=C4C[C@@H](O)CC[C@@]43C)[C@H]2CC[C@@]12O[C@H]1C[C@H](C)CN[C@H]1[C@@H]2C`, the Potency in assay [1] was over 11.4 µM. The activity change, negative = inhibition in assay [2] was 1.78%; in assay [4], 3.5%; in assay [7], 0.541% [at 11.4 µM]. In assay [3], the Potency result is “inactive”. In addition, the activity, negative = inhibition in assay [5] is 0.17%. Moreover, the outcome in [8] was inactive.

For `O=C(O)C(O)(c1ccc(-c2ccccc2)cc1)c1ccc(-c2ccccc2)cc1`, the Potency is over 11.4 µM in assay [1], over 46 µM in assay [9], over 9.22 µM in assay [6] and 3.16 µM (active) in assay [12]. Also, the activity change, negative = inhibition in [2] is -25.7%; in assay [7] it was 1.15% [at 11.4 µM]. The Potency result in assay [3] was “inactive”. In assay [5], the activity, negative = inhibition is -5.5%. In addition, the compound was classed as inactive in assay [8].

Consider `O=C(O)CSCC(=O)O`, for which the Potency is over 11.4 µM in [1] and over 9.22 µM in assay [6]. The results for the activity change, negative = inhibition in [2], in [4] and in [7] were -1.42%, 2.38% and 8.86% [at 11.4 µM], respectively. Moreover, the Potency result in [3] was “inactive”. Also, the activity, negative = inhibition in assay [5] is 7.17%. Also, the compound was called inactive in assay [8].

On to `C[As+](C)(c1ccc(Br)c([N+](=O)[O-])c1)c1ccc(Br)c([N+](=O)[O-])c1.O=[N+]([O-])O`, for which the Potency is over 11.4 µM in assay [1], over 46 µM in assay [9] and over 9.22 µM in assay [6]. Also, the activity change, negative = inhibition in assay [2] is 10.5%; in assay [4], -2.2%; in assay [7], -0.633% [at 11.4 µM]. Moreover, in [3], the Potency result is “inactive”. Besides, the outcome in assay [8] was inactive.

For the compound `CN(C)CCCc1c[nH]c2ccccc12`, the Potency in assay [1] was over 11.4 µM; in assay [6], over 9.22 µM. Further, the figures for the activity change, negative = inhibition in assay [2], in [4] and in assay [7] were -7.94%, -13% and 3.98% [at 11.4 µM], respectively. Also, the Potency entry in assay [3] was “inactive”. The activity, negative = inhibition in assay [5] was 1.91%. The outcome in assay [8] was inactive.

Regarding `NS(=O)(=O)C[C-]1C=C[CH]([Sb-]([Cl])([Cl])([Cl])([Cl])[Cl])C=C1.c1ccncc1` (configuration not stated), in assay [1], the Potency is over 11.4 µM. Also, the results for the activity change, negative = inhibition in assay [2] and in assay [4] were 2.96% and 2.26%, respectively. The Potency result in [3] was “inactive”. The activity, negative = inhibition in assay [5] was 19.7%. Moreover, in [8], the result was inactive.
